High-throughput results: PubChem, National Center for Advancing Translational Sciences (NCATS)
The list is not random: actives were taken first. Their share in the collection is about 5.7%.
S2 tox = reduces viability in counter-screen for ATXN expression inhibitors; hit rate 0.49% among 400,000; Potency, µM (doses to about 56.7 µM), actives largely listed as cytotoxic; S2 cells (HEK-293 line with an ATXN2-luciferase reporter) viability, CellTiter-Fluor protease fluorescence, 24 h; AID 651635; note: potency is the fitted concentration of half-maximal effect; nearly all actives have a fitted effect of over 40% in size
TGFb SMAD3 inh = TGF-b pathway inhibition; AID 588855; HepG2 CAGA-GFP TGF-b/SMAD3 reporter, GFP fluorescence, 18 h; TGF-beta stimulated, 500 pg/mL final; Potency, µM (highest dose often 46.1 µM), inactives show top-dose activity, negative = inhibition, most hits filed as inhibitors; hit rate 1.2% among 410,000; note: potency is the fitted concentration of half-maximal effect; % is set by controls: 0 for no effect and ±100 for the full control effect; nearly all actives have a fitted effect of over 65% in size
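Inhibition was scored as loss of TGF-beta-induced (500 pg/mL final, 18 hours, 37 degrees C) GFP in HEPG2 cells carrying a CAGA-GFP reporter, in DMEM with 1% FBS. Well GFP was summed per cell; Activity was normalised to unstimulated and stimulated DMSO wells, then concentration-response fitting.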
IL1B secr inh = inhibitors of inflammasome signaling (IL-1 beta secretion); THP-1 LPS/ATP IL-1B secretion, AlphaLISA, 16 h; stronger effect = lower value; activity change, % at 57.5 µM; hit rate 4.7% among 360,000; AID 743279; in the data active = activity change below about -50%; inconclusive = mostly about -30% to -49%; note: % is set by controls: 0 for no effect and ±100 for the full control effect
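THP-1 cells pretreated 1 hr with compounds (up to 57.5 uM final), then stimulated with LPS (250 ng/mL final) plus ATP (1.25 mM final); secreted IL-1B measured by AlphaLISA after 16 hr, decreased signal indicating inhibition.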
HepG2 viability = kills HepG2 cells in TGF-b inhibitor counter-screen; HepG2 CAGA-GFP viability, ATP luminescence, 18 h; hit rate 0.76% among 410,000; AID 588856; Potency, µM (doses to about 46.1 µM), for inactives: top-dose activity change, negative = cytotoxicity, hits mostly cytotoxic; note: potency is the fitted concentration of half-maximal effect
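CellTiter-Glo luminescence gave cytotoxicity after 18 hours at 37 degrees C. The cells were HepG2 CAGA-GFP in 1% FBS DMEM, stimulated with 500 pg/mL TGF-beta after compound addition. %Activity was normalised to no-cell wells (complete cell-killing) and DMSO (no toxicity), and curves were fitted and classified.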
ATXN2 expr inh = ATXN2 expression inhibition. HEK-293 ATXN2-luciferase reporter, luminescence, 24 h. Potency, µM (highest dose often 57 µM), for inactives: at the top dose activity change, negative = inhibition, most hits filed as inhibitors. hit rate 0.72% among 360,000. AID 1745845; note: potency is the fitted concentration of half-maximal effect; % is set by controls: 0 for no effect and ±100 for the full control effect; nearly all actives have a fitted effect of over 55% in size
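ATXN2-luciferase reporter cells (luciferase flanked by upstream and downstream ATXN2 gene portions) were treated 24 h at 37 °C with compounds at up to 57 uM. SteadyGlo luminescence gave expression; GF-AFC fluorescence gave viability.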
* marks the source's active call; other numbers are inactive results; i = inactive; ? = inconclusive; · = no result given; ! = not confirmed by another sample; [ ] = dose if it differs, or a comment. Unless noted, calls come from the whole dose curve; as a rule, active = well fitted curve in the direction sought with a large enough effect; inconclusive = small, poorly fitted or top-dose-only effect, or another doubt; inactive = no such curve, though single readings can be large; an effect the other way counts as inactive or inconclusive.

SMILES	S2 tox	TGFb SMAD3 inh	IL1B secr inh	HepG2 viability	ATXN2 expr inh
CC1C(=O)C(C)C(c2cc(Br)ccc2O)NC1c1cc(Br)ccc1O (centres undefined)	?	16µM*	-97*	-97%	?
O=C1CC(c2ccc(O)cc2)Oc2cc(O)cc(O)c21 (centres undefined)	i	12%	16	0%	23%
CN(C)c1ccc(/C=C2\C=Cc3ccccc32)c(F)c1	·	6%	·	-45%	·
Nc1nc(SCc2ccccc2)c2ncn(Cc3ccccc3)c2n1	?	-15%	-64*	-34%	17%
COc1ccc(C2=C(N3CCN(c4cccc(C)c4)C(C)C3)c3ccccc3C2=O)cc1 (centres undefined)	?	-9%	·	-20%	-21%
Cc1cc2c(cc3c(SCc4ccc(Cl)cc4)nnc(C)n32)o1	·	?	·	-46%	·
CCCn1c(/C=C/c2ccco2)nc2ccccc21	i	?	-16	-40%	12%
CCC(=O)N1CCc2cc(S(=O)(=O)NC(CC(C)C)C(=O)NCc3ccc(F)cc3)ccc21 (centres undefined)	i	?	·	-8%	4%
O=C(CSc1nc(C2CCCCC2)nc2ccccc12)N1CCCC1	?	-23%	-81*	-14%	5%[11.3 µM]
CC(=O)N(C)Cc1ccc(C(=O)CCl)cc1	?	-16%	-106*	7%	?
COc1ccc(CN2CCCC(CO)(Cc3cccc(Cl)c3)C2)cc1OC (centres undefined)	i	-27%	-9	-48%	0%
CCc1cnc2c(c1SCC(=O)NCc1ccc(F)cc1)c(=O)n(C)c(=O)n2C	·	0%	·	3%	·
N#Cc1ccccc1Cn1cc(/C=C/[N+](=O)[O-])c2ccccc21	·	4.5µM*	-100*	7.1µM*	?
O=c1[nH]c(/C(Cl)=C/c2cc(Cl)ccc2O)nc2cc(Cl)ccc12	?	-21%	-105*	-13%	-12%
N[C@@H](CCC(=O)N[C@@H](CS)C(=O)NCC(=O)O)C(=O)O	i	·	·	·	-1%[25.6 µM]
O=C(COc1ccccc1C(=O)Nc1ccccc1)Nc1ccc(Br)cc1	·	1%	·	-6%	·
CCOC(=O)N(C)c1c(CC)nc2c(OCc3cccc(Cl)c3)cccn12	?	-8%	-7	-13%	?
O=C(NCCc1ccccc1)c1ccc2c(c1)N(Cc1ccccc1Cl)C(=O)c1ccccc1S2	·	?	·	-15%	·
COc1ccc(CC(=O)O/N=C(\N)c2ccncc2)cc1OC	i	-2%	4	-1%	·
COc1ccc(S(=O)(=O)N2CCCCCC2)cc1NC(=O)Cc1cc(OC)c(OC)c(OC)c1	?	0%	0	-23%	-4%
CCC(c1nnnn1CS(=O)(=O)c1ccc(C)cc1)N1CCN(c2nc3ccccc3s2)CC1 (centres undefined)	i	-27%	-55*	-5%	-7%
CCCC[n+]1ccn(C2=C([O-])c3ccccc3C(=O)/C2=N\S(=O)(=O)c2ccc(Cl)cc2)c1	?	10µM*	43	11µM*	?
CC(=O)Nc1cc(C(=O)N2CCSCC2)cc2ncn(CCc3ccccn3)c12	i	·	·	·	·
COc1ccc(N/C(N)=N/c2nc(C)cc(C)n2)c(OC)c1	i	-10%	-76*	-6%	-14%
Cc1ccc(S(=O)(=O)c2nc(S(C)(=O)=O)sc2N2CCOCC2)cc1	i	3%	-59*	0%	-11%
SMILES	S2 tox	TGFb SMAD3 inh	IL1B secr inh	HepG2 viability	ATXN2 expr inh
Cc1cc(F)ccc1S(=O)(=O)Nc1ccc2oc3c(c2c1)CC(C)CC3 (centres undefined)	32µM*	?	·	-98%	?
COc1ccccc1CNc1nc(NCC2CC2)nc2ccsc12	·	13µM*	-83*	10µM*	?
Cc1ccccc1Cn1c(=O)n(CCc2ccccc2)c(=O)c2sc3ccccc3c21	i	-8%	·	2%	9%
CCOC(=O)c1ccc(S(=O)(=O)N2CCN(c3nc(-c4cccs4)nc4ccccc34)CC2)cc1	·	-11%	·	-3%	·
CCCCCCCN1C2=NCCN2c2ccccc21	i	-28%	-55*	-41%	-23%
Cc1ccccc1C(=O)c1c[nH]c(C(=O)NCc2ccco2)c1	i	2%	-52*	-9%	-11%
CCOC(=O)CN1C(=O)N[C@@H](c2cccc(C(F)(F)F)c2)C(C(=O)OC)=C1C	i	-3%	22	0%	5%
O=C(Nc1cc(Cl)cc(Cl)c1)c1ccc(F)c(S(=O)(=O)N2CCc3ccccc32)c1	·	4µM*	·	-76%	·
COc1cc(C(=O)N(Cc2ccc(F)cc2)Cc2ccco2)cc(OC)c1OC	·	-29%	·	-27%	·
CCc1c(C)sc(NC(=S)N2CCN(CC)CC2)c1C(=O)OC	i	6%	-56*	-6%	-25%
CCN(CC)CC(O)c1ccc2ccc3ccc(O)cc3c2c1 (centres undefined)	i	1%	-61*	-41%	-27%
COC(=O)/C(=C/c1cccnc1)NC(=O)c1ccccc1	i	?	0	-11%	-16%
COc1cccc(/C=N/Nc2nc(-c3cccnc3)nc3ccccc23)c1	?	?	28	-31%	-22%
CC(=O)c1sc(N/N=C\c2cccc(Br)c2)nc1C	i	-20%	-66*	-27%	115%
CC(C)(C)c1ccccc1NC(=O)c1ccc2c(c1)SC1=NS(=O)(=O)CCN12	i	-9%	-26	-13%	-2%
CCCCCN(C(=O)CCC(=O)OCc1ccccc1Cl)c1c(N)n(CCCC)c(=O)[nH]c1=O	i	0%	0	1%	-9%
CCN(Cc1ccccc1)S(=O)(=O)c1ccc2c(c1)CC(C)N2C(=O)C1CCC1 (centres undefined)	?	-31%	·	5%	?
COc1ccc(-c2csc(N3CCC(C(N)=O)(N4CCCCC4)CC3)n2)cc1	?	-28%	-77*	-12%	-37%
COc1ccc(-c2nc(SCC(=O)c3ccc(OC)c(Br)c3)n[nH]2)cc1	·	9%	·	-2%	·
CN(C(=O)CN1C(=O)S/C(=C\c2cccc(Cl)c2)C1=O)C1CCS(=O)(=O)C1 (centres undefined)	i	-14%	-20	-11%	·
O=C(/C=C/c1cn(CC(O)CN2CCCCCC2)c2ccccc12)c1cccs1 (centres undefined)	·	15%	-107*	-10%	12%
COc1cc(OC)c(C(=O)C=Cc2ccc(OC)c(OC)c2)c(OC)c1	i	-4%	-101*	-40%	?
CCc1nnc2c(N3CCN(c4cccc(C(F)(F)F)c4)CC3)nc3ccccc3n12	·	?	·	-16%	·
CNCCCOc1ccc(Cl)cc1C(C)(C)C	?	?	-72*	-101%	?
CCn1nc(C(=O)Nc2ccccc2N2CCCC2)c2ccccc2c1=O	i	-25%	-62*	-5%	?
CC1(c2ccccc2)CC(C)(C)N2C(=O)C3(C(C#N)=C(N)Oc4cc(O)ccc43)c3cccc1c32 (centres undefined)	?	?	-51*	-100%	?
